Assay outcomes deposited in PubChem BioAssay by National Center for Advancing Translational Sciences (NCATS).
Shiga inhibitor: inhibitors of Shiga toxin in Vero cells; Vero cells, Shiga toxin protein synthesis inhibition reporter; 290,000 tested, 9.2% active; inhibition, % at 38.7 µM; AID 2315; in the data active means inhibition mostly above about 28%, no sharp cut-off; inactive means mostly below about 43%; further: 0% is about no effect
Giardia FBPA inh: Giardia lamblia aldolase inhibition | A8B2U2 | purified Giardia FBPA | Potency, µM (titrated, usually from 59.6 µM), inactives show top-dose activity, negative = inhibition, hits mostly inhibitors | 290,000 tested, 0.71% active; further: potency means the concentration at half of the fitted maximal effect; on the % scale 0 is the no-effect control and ±100 the full control effect; nearly all actives have a fitted effect of over 55% in size
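40 nM FBPA preincubated 10 min at RT with compound (up to 57.5 uM final), then substrate plus GAPDH/TPI/NAD/arsenate coupling and diaphorase/resazurin added. Fluorescence read after 20 min at RT, 525/598 nm.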
TbPYK inhibitor: blocks Trypanosoma brucei pyruvate kinase; 410,000 tested, 0.12% active; TbPYK enzyme, Kinase-Glo Plus ATP luminescence, 45 min; Q57TT1; Potency, µM (top dose mostly 76.8 µM), without a hit: top-dose activity, negative = inhibition, actives largely listed as inhibitors; further: potency means the concentration at half of the fitted maximal effect; on the % scale 0 is the no-effect control and ±100 the full control effect; nearly all actives have a fitted effect of over 50% in size
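Luminescence from Kinase-Glo Plus, added after a 45-minute room-temperature reaction, served as the end-point read-out. The enzyme and substrate were preincubated with compound before ADP (130 uM final) initiated turnover. Concentration-effect curves came from normalized qHTS data.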
RE007 growth inh: less growth of the S. pombe RE007 Vpr strain; S. pombe RE007 Vpr strain, BacTiter-Glo ATP luminescence, 24 h; Potency, µM (titrated, usually from 92.2 µM), for inactives: at the highest dose activity change, negative = less growth, hits mostly inhibitors; 360,000 tested, 0.21% active; AID 651644; active means well fitted falling curve with a large enough effect; inconclusive means small, poorly fitted or top-dose-only effect; inactive means no such curve, though single readings can be large or run the other way; further: potency means the concentration at half of the fitted maximal effect; on the % scale 0 is the no-effect control and ±100 the full control effect; nearly all actives have a fitted effect of over 50% in size
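Fission yeast RE007 carrying one integrated HIV-1 vpr copy, seeded at OD 0.01 in PMG+AL medium with 23 nL pinned compound. Grown 24 h at 30 degrees; viability read by BacTiter-Glo luminescence after 5 min.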
Cycloheximide cs: affects cycloheximide protein synthesis inhibition readout, counter-screen. cell reporter, cycloheximide protein synthesis inhibition counterscreen. max response, %. 300,000 tested, 12% active. AID 2314; in the data active means max response mostly above about 13%, no sharp cut-off; inactive means mostly below about 14%; further: read at 38.3 µM for the half of the compounds with a filed dose; 0% is about no effect
LmPK inhibitor: inhibitors of Leishmania mexicana pyruvate kinase; Q27686; purified LmPK, Kinase-Glo ATP luminescence, 1 h; Potency, µM (top dose mostly 57.5 µM), inactives show top-dose activity change, negative = inhibition, actives largely listed as inhibitors; 290,000 tested, 0.37% active; AID 1721; further: potency means the concentration at half of the fitted maximal effect; on the % scale 0 is the no-effect control and ±100 the full control effect
Target sequence (Q27686 whole entry, looked up): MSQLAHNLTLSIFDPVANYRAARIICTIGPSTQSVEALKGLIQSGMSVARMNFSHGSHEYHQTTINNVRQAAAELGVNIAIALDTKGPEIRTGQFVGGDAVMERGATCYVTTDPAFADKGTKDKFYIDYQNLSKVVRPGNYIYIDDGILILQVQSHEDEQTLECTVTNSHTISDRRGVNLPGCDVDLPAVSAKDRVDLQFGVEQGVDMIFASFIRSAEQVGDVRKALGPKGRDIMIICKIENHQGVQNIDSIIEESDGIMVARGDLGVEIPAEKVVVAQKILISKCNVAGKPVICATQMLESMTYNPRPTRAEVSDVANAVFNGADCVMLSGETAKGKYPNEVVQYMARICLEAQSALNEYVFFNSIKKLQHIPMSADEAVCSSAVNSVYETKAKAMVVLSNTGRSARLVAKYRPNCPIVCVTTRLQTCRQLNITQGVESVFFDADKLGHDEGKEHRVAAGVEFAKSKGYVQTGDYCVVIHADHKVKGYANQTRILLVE
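Purified LmPK (0.1 nM) converted ADP (0.1 mM) to ATP with PEP (0.5 mM) in imidazole buffer pH 7.2 with KCl and MgCl2, 1 h at room temperature. ATP was read by Kinase-Glo luminescence; data normalized to uninhibited and no-enzyme controls.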
* marks the source's active call; other numbers are inactive results; ? = inconclusive; . = not tested or not shown; + = active, no number; [ ] = another dose, or the depositor's remark. This is one part of a sample in which hits are shown more often than they occur. Unless noted, the call rests on the fitted dose curve; in most records, active means well fitted curve in the direction sought with a large enough effect; inconclusive means small, poorly fitted or top-dose-only effect, or another doubt; inactive means no such curve, though single readings can be large; an effect the other way counts as inactive or inconclusive.

SMILES | Shiga inhibitor | Giardia FBPA inh | TbPYK inhibitor | RE007 growth inh | Cycloheximide cs | LmPK inhibitor
O=C(Nc1ccc(Cl)cn1)c1cccc2ccccc12 | . | -2.1% | 5.0% | -22.8% | 18.2* | 9.1%
O=C(NCc1cccnc1)Nc1cccc(F)c1 | 9.3 | 2.3% | -1.0% | 4.4% | -1.5 | 0.3%
O=C(Nc1ccc(OC(=O)c2cccs2)cc1)c1ccco1 | 53.5* | 2.3% | -0.5% | -15.1% | 44.6* | ?
OCCn1c(-c2ccc(F)cc2)csc1=Nc1ccccc1 | 71.0* | 8.7% | -22.4% | -18.0% | 21.8* | 6.3%
CCOC(=O)C1(Cc2cccc(OC)c2)CCCN(C(=O)CSC)C1 (centres undefined) | . | . | 3.5% | 1.6% | . | .
COc1ccc(/C=C/C(=O)c2ccccc2O)cc1CN1CCOCC1 | -16.9 | 0.2% | -2.7% | -2.7% | -1.2 | 1.8%
O=S(=O)(Nc1cccc2cccnc12)c1ccccc1 | 11.0 | 17.7µM* | -7.6% | -5.6% | 19.0 | -0.7%
COc1cccc(OCc2ccc(C(=O)NCC3CCCO3)cc2)c1 (centres undefined) | 36.6* | -2.2% | -1.6% | 13.3% | 27.8* | -0.7%
O=C(N/N=C/C(Br)=C/c1ccccc1)c1n[nH]c2c1CCC2 | 145.4* | -5.1% | -2.4% | ? | 41.5* | 6.8%
CCC(NC(=O)c1ccccc1NC(=O)c1ccco1)C(=O)NC1CCCCC1 (centres undefined) | -17.2 | 3.2% | -5.0% | 1.4% | 22.5* | 5.9%
CC(C)/C(C=O)=C(/NC1CCCCC1)c1ccccc1 | . | . | 0.4% | 0.0% | . | .
CCOC(=O)N1CCN(C(=O)CSCc2ccc(C)cc2)CC1 | -2.4 | -2.1% | 1.6% | 13.6% | -1.6 | -2.1%
C=CCNCCCCOc1ccccc1-c1ccccc1 | -3.8 | 1.5% | 7.1% | -6.1% | -1.5 | 1.3%
CCC(=O)Nc1cccc(-c2cc3ccccc3oc2=O)c1 | 82.6* | -5.3% | -4.4% | 4.5% | 60.6* | 1.5%
COc1ccc(C(=O)N2CCCC(Nc3ccc(C)c(C)c3)C2)cc1F (centres undefined) | 47.2 | 2.8% | 3.1% | -3.4% | 29.6* | 1.6%
O=C(COC(=O)COc1ccccc1[N+](=O)[O-])Nc1cccc(Br)c1 | -6.0 | -8.0% | 0.5% | -1.3% | 15.1* | -0.9%
CC(C)Oc1cccc(C(=O)Nc2ccc(Br)cc2F)c1 | 106.6* | -0.3% | 2.6% | 3.8% | 65.2* | 0.0%
C/C(Cn1nc([N+](=O)[O-])cc1C)=N\NC(=O)c1ccc(C(C)(C)C)cc1 | -6.8 | -11.7% | 2.9% | 11.1% | -2.8 | 15.9%
OCCOCCOCCO | . | . | 2.6% | . | . | .
CCOC(=O)/C(N=Nc1ccc(C(=O)O)cc1[N+](=O)[O-])=C(\C)O | 3.5 | 0.0% | 0.6% | 2.6% | -1.0 | -18.5%
O=C(NCc1cccs1)c1ccccc1 | -1.4 | -0.5% | 3.2% | 11.1% | -3.0 | 2.2%
COc1ccccc1NC(=O)C(=O)c1cn(CC(=O)N2CCOCC2)c2ccccc12 | 34.7* | . | 3.7% | -1.0% | 12.2* | -10.3%
Cc1cccc(C(=O)NNC2=C(C(=O)C(F)(F)F)CCC2)c1O | 16.8 | -6.2% | -0.7% | -6.0% | 15.3 | 8.6%
CC(O)CNC(=O)C(=O)Nc1c2c(nn1-c1ccc(Cl)cc1)CSC2 (centres undefined) | . | . | -3.3% | . | . | .
O=C(/C=C/c1ccc(Cl)cc1Cl)Nc1ccncc1 | 95.8* | 0.6% | 3.8% | -0.2% | 50.3* | -0.7%
SMILES | Shiga inhibitor | Giardia FBPA inh | TbPYK inhibitor | RE007 growth inh | Cycloheximide cs | LmPK inhibitor
COc1ccc(CCC(=O)OCC(=O)Nc2sccc2C(N)=O)cc1 | . | . | 7.7% | 4.7% | . | .
CC1CCN(C2=NC(=O)/C(=C/c3ccccc3F)S2)CC1 | 68.3* | -0.4% | -6.0% | -10.2% | 38.4* | -1.1%
COc1ccc(-c2c(C#N)c(N)nc3c2CCC3)cc1 | 15.2 | 0.8% | 4.4% | -10.4% | 20.4* | 3.8%
O=C(c1ccc(-n2cccc2)cc1)N1CCN(Cc2ccccc2)CC1 | 1.7 | 0.5% | . | 3.1%[3.69 µM] | 16.2 | 5.7%
COc1ccc(NC(=O)C2CCN(S(=O)(=O)c3ccc4[nH]c(=O)ccc4c3)CC2)cc1Cl | . | . | -2.4% | . | . | .
CC(C)(C)c1csc(NNC(=O)c2ccc(Cl)cc2)n1 | 63.7* | 6.7% | -2.4% | -9.3% | 28.8* | 2.0%
